Results from ChEMBL document CHEMBL3988442, “University of Dundee, Small-Polar-MMV Screening Library” (2021).
Hit rate of the full screen: of about 48,000 compounds, about 13,000 (27%) showed an effect of 50% or more. The list shows a part of the results.

Test system: Wolbachia pipientis
Test: Anti-Wolbachia Cell-Based Screen
Type: functional
Parameters: scale not given: in the data most compounds retested in dose-response had high values
Settings: 5 µM

Structure (SMILES)	Percent Effect
Cc1cccc(CO[C@H]2CN(c3nnc(C)s3)[C@@H]3CCCO[C@H]23)n1.O=C(O)C(F)(F)F.O=C(O)C(F)(F)F	-4.881%
CCn1ccnc1S(=O)(=O)Cc1c(C)cc(C)c(C(C)=O)c1C	-13.95%
CC(Oc1ccccc1C(F)(F)F)C(=O)NCCCC(N)=O (centres undefined)	-9.185%
O=C(NC1(c2nccs2)CCCC1)c1cc(C2CC2)on1	-6.868%
Cc1cc(NC(=O)CN(CC(C)O)c2ccccc2)on1 (centres undefined)	-1.303%
COc1cc(C)cc(-c2nc3c([nH]2)CCNC3)c1OC	7.084%
CC(C)c1nc(CN(C)CC2CCN(CCO)CC2)no1	-11.77%
Cc1csc(N2CCCN(C(=O)CCN3CCCC3=O)CC2)n1	4.733%
CCc1nc(CC(=O)NCC2(C(N)=O)CCOCC2)cs1	13.26%
CN(C)C(Cn1ccnc1-c1ccccc1C(=O)O)c1ccccc1Cl (centres undefined)	-23.61%
O=C(NC1(c2nccs2)CCCC1)c1[nH]nc(C2CC2)c1Cl	-0.1495%
O=C(c1cc2c([nH]c1=O)CCC2)N1CCCC1c1ccc(F)cc1 (centres undefined)	20.74%
CCc1nnc(CN2CCCC(c3cc(C(N)=O)[nH]n3)C2)o1 (centres undefined)	123.6%
O=C(NCCn1cccc1)C(c1cccnc1)N1CCCC1 (centres undefined)	4.567%
CC(=O)NCc1ccc(C(=O)N2CCCc3c(F)ccc(C)c32)cc1	-14.03%
CSC(C)C(=O)NCCCc1cc(N)n(-c2ccccc2)n1 (centres undefined)	6.591%
Cc1cc(N2CCN(Cc3ccc(-c4cc[nH]n4)o3)CC2)cc(C)n1	1.091%
CN(Cc1ccon1)C1CCN(c2cccc(-c3cscn3)c2)CC1	-11.17%
Cc1nc(CCNC(=O)C2CC(=O)N(C(C)(C)C)C2)sc1Cl (centres undefined)	-46.08%
Cl.c1nc(N2CCOCC2)ncc1-c1cncn1CCCN1CCCCC1	140.4%
CCn1ccnc1CN1CCCC(CO)(CCCc2ccccc2)C1 (centres undefined)	6.615%
Cc1ccc2c(c1)SCC(=O)N2Cc1noc(C2CC2)n1	92.98%

Structure (SMILES)	Percent Effect
Clc1ccc2[nH]c3c(c2c1)CCCC3c1nn[nH]n1 (centres undefined)	91.29%
Cc1nonc1CN(C)c1nc(-c2cccnc2)nc2c1CCNC2	3.087%
NC(=O)c1c(NC(=O)CCCC(=O)O)sc2c1CCc1ccccc1-2	119.8%
O=C(NCCN1CCOCC1)c1cc(-c2ccc(Cl)s2)[nH]n1	11.57%
CCCS(=O)(=O)N1CCN(Cc2ccco2)CC1.O=C(O)C(=O)O	120.3%
CCS(=O)(=O)N1CCCC2(COCCN(c3nnc(C)o3)C2)C1.O=C(O)C(F)(F)F (centres undefined)	-4.041%
Cc1ccc(CN2CCc3ncnc(-c4cccnc4)c3CC2)o1.O=C(O)C(F)(F)F.O=C(O)C(F)(F)F	-3.02%
CCCn1nnnc1CSc1nccn1C	1.571%
CN1CCN(c2cccc(NC(=O)NCc3csc(N(C)C)n3)c2)C1=O	-9.852%
Cc1cc2c(=O)n3c(nc2s1)CCN(C(=O)c1ccncc1)CC3	-15.49%
CCOc1ccc(CC(=O)N2C[C@H](C3CC3)[C@@H](N)C2)cc1	13.07%
CN(C)C(=O)Cc1ccccc1NCc1cc(C#N)ccc1F	6.834%
O=C(c1ccnc(-n2ccnc2)c1)N1CCCC(n2cccn2)C1 (centres undefined)	103.2%
COc1ccc(CNC2CCC(O)CC2)cc1OCCCC#N (centres undefined)	107.9%
Cc1csc([C@H]2C[C@@H]3CCN(C(=O)c4ccnnc4)C[C@H]3O2)n1	-2.379%
Cc1nc(NC(=O)c2cccnc2N2CCOCC2)sc1C	-47.07%
N#CC(Sc1nnnn1C1CCOCC1)C1CCCCC1 (centres undefined)	11.61%
O=C(NC1(c2nnn(CC3CC3)n2)CCCC1)c1ccccc1	-31.69%
CC(Cn1cccn1)NC(=O)Nc1ccc(N2CCCCC2)nc1 (centres undefined)	-23.5%
COCCS(=O)(=O)NCC(C)c1cccc(C)c1 (centres undefined)	-6.365%
O=C(CCOCc1ccccc1)N1CCCC1c1noc(C2CC2)n1 (centres undefined)	14.67%
COCCN(Cc1ccco1)Cc1nc(-c2ccsc2)no1	17.38%

Structure (SMILES)	Percent Effect
CCc1nc(CN2CCCN(C(=O)c3occc3C)CC2)cs1	10.15%
NC(=O)CSCC(=O)NCC1CCCC1	107.6%
O=C(O)C(F)(F)F.O=C(c1cscn1)N1CCO[C@H]2[C@@H](Oc3ccccn3)CC[C@@H]21	-13.1%
Cc1nnc(NCc2cccnc2N(C)C)c(C#N)c1C	-6.334%
CCS(=O)(=O)c1ncc(CN2CCOCC2)n1CCCc1ccccc1	6.125%
Cc1cccc(S(=O)(=O)N2CCCC3(CCCN3S(C)(=O)=O)C2)c1 (centres undefined)	110.4%
COc1ccsc1C(=O)NC1CCN(c2cccc(F)c2)CC1	98.27%
CC(C)CC(NC(=O)c1ccco1)c1nnc2ccccn12 (centres undefined)	109.4%
Cc1ccc(-n2nnc(C(=O)NCCS(N)(=O)=O)c2C2CC2)cc1	2.856%
COCCn1ccc2c(C(=O)Nc3nc4c(s3)CCC4)cccc21	149.9%
O=C(c1cccs1)N1CCCn2c(nc(CN3CCCC3)cc2=O)C1	-6.505%
O=C(c1ccc[nH]1)N1CCO[C@H]2CC(COCc3ccccn3)C[C@@H]21 (some centres undefined)	10.05%
Cc1ccc(N2C[C@H]3CCC[C@@H](CN(C)C)[C@H]3C2)nn1.O=C(O)C(F)(F)F	-2.322%
COc1ccc(S(=O)(=O)C(C)C(=O)NCCOc2cccc(C)c2)cc1 (centres undefined)	1.494%
CC(C)CC(O)C1CCN(Cc2cnc(-c3cccs3)nc2)CC1 (centres undefined)	3.832%
CN(CC1CCCCO1)c1nncc(-c2cccc(F)c2)n1 (centres undefined)	-2.947%
Cc1cc(N2CCC(C(=O)NC3CC3)CC2)nc(-c2ccncc2)n1	96.2%
CN(CCN1CCCCCC1)C(=O)c1cc(CN2CCC(O)CC2)on1	-8.784%
CN1CCC2(CC1)CN(C(=O)c1cccnc1)c1ccc(Cl)cc12	127.2%
Cc1nnc(SCC(=O)N2CCc3[nH]nc(C4CCC4)c3C2)o1	-25.51%
